Assay results reported in publication PMC4552634, “A New Set of Chemical Starting Points with Plasmodium falciparum Transmission-Blocking Potential for Antimalarial Drug Discovery” (PLoS ONE, 2015).
Among all 13,000 compounds or so, about 3,200 (25%) showed an effect of 50% or more. Some of the results follow.

The molecules below were run on P. falciparum stage V gametocytes. Conditions: 48 h, 5 µM; inhibitor.
Parameters: BacTiter-Glo ATP luminescence viability of purified stage V gametocytes in 384-well plates, per cent inhibition versus DMSO

SMILES | % Inhibition [%]
COc1ccc(Cl)cc1NC(=O)CN(C)C(=O)c1cnn(-c2ccccc2)n1 [TCMDC-125457] | 95.1
Cc1cnc(-c2cccc(C(=O)NC3CCC(CCN4CCc5ccc(C#N)cc5CC4)CC3)c2)[nH]1 (stereo not drawn) [TCMDC-139842] | -56.62
Cc1cccc2[nH]c(-c3cccc(-c4ccc(NC(=O)c5cnccc5C(F)(F)F)cc4)c3)nc12 [TCMDC-137119] | 66.25
O=C(O)c1ccc2c(c1)N(C(=O)CNCc1ccc(F)cc1)CC(=O)N2CCCc1ccccc1 [TCMDC-140379] | -9.998
O=C(Nc1ccc(-c2cccc(-c3nc4ccc(F)cc4[nH]3)c2)cc1)Nc1ccc(F)c(F)c1F [TCMDC-133235] | -6.689
CN(C)CCCOc1cccc(CCNCc2cccc(Oc3ccc(Cl)cc3)c2)c1 [TCMDC-140091] | 58.44
O=C(Nc1ccc(-c2nc3ccccc3[nH]2)cc1)c1cnc(Cl)c(Cl)c1 [TCMDC-125109] | -47.86
COc1ccc(Nc2nccc(NCC(O)c3cccc(C(F)(F)F)c3)n2)cc1 (stereo not shown) [TCMDC-136585] | -13.64
O=C(NC1CCN(Cc2ccccc2O)C1)c1ccc(Cl)c(Cl)c1 (stereo not drawn) [TCMDC-141737] | 3.103
Nc1ccc(-c2cc(Cl)cc(Cl)c2)cc1-c1cc2ccccc2[nH]1 [TCMDC-139051] | -15.54
OC(CNCc1ccccc1)c1cc(OCc2ccccc2)cc(OCc2ccccc2)c1 (stereo not drawn) [TCMDC-132079] | 44.54
O=C(/C=C/c1ccc(F)cc1)NC1CCC(CCN2CCc3ccc(-n4cccn4)cc3CC2)CC1 (stereo not drawn) [TCMDC-140323] | -53.18
CCCCN1CCN(c2cc(NS(=O)(=O)c3ccc(C(=O)Nc4ccc(C(F)(F)F)cc4)cc3)ccc2OC)CC1 [TCMDC-141777] | -10.1
COc1cc(Nc2nccc(N3CCC(NC(=O)C4COc5ccccc5O4)C3)n2)cc(OC)c1OC (stereo not shown) [TCMDC-133625] | -0.8923
COc1cc2nccc(Nc3ccc(OCc4ccc(NC(C)=O)cc4)cc3)c2cc1OC.Cl [TCMDC-138198] | -13.16
CC(=O)Nc1cccc(C(=O)Nc2cccc(-c3cccc(-c4nc5ccccc5[nH]4)c3)c2)c1 [TCMDC-132134] | -16.76
CN(Cc1cccc(F)c1)C1CCCN(c2cc(NC(=O)c3ccccc3)ccn2)C1 (stereo not drawn) [TCMDC-135013] | 1.109
CC(Cc1ccc(SCCSc2ccccc2)cc1)NCC(O)c1cccc(Cl)c1 (stereo not shown) [TCMDC-131515] | 37.98
Cc1cc(NC(=O)c2cc(Br)ccc2Cl)n(-c2nc(C)c(C)c(=O)[nH]2)n1 [TCMDC-124938] | 58.54
